Experimental data as given in PubChem BioAssay AID2049 (The Scripps Research Institute Molecular Screening Center, 2009).
Activity calls are given as the source filed them. No rule for the calls is given here.

Test system: BCL3
Assay: STAT3 activation with BCL3 mRNA and toxicity – cell-based, STAT1 reporter, BCL3 qPCR, cytotoxicity, late-stage follow-up (AID 2049)
Settings: human cell reporter; BCL3 mRNA qPCR, at 10 µM, stronger effect = higher value

| Structure (SMILES) | fold change | outcome |
| --- | --- | --- |
| COc1cc(NC(=O)c2cc(C3CC3)on2)c(OC)cc1Cl | 2.07 | active; probe |
| COc1cc(NC(=O)c2cc(C(C)C)on2)c(OC)cc1Cl | 0.42 | inactive; active |
| CCCc1cc(C(=O)Nc2cc(OC)c(Cl)cc2OC)no1 | 1.3 | active |
